Records with an inconclusive call do not appear. Active and inactive are the calls of the source. The calls were made as follows: active = hit-call score of the fitted dose curve at least 0.9, where 1 is the maximum; inconclusive = response in the unintended direction; inactive = score below 0.9.
Experiments:
[1] = biological target: human Peroxisome Proliferator-activated Receptor alpha (PPARa), PPARA (gene 5465) (UniProt Q07869); experiment: ATG_PPARa_TRANS: Attagene TRANS-FACTORIAL HepG2 Assay for human Peroxisome Proliferator-activated Receptor alpha (PPARa) (AID 2283001);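 as to AC50: potency for gain of reporter signal over DMSO so agonist or activator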
Sequence of human Peroxisome Proliferator-activated Receptor alpha (PPARa), PPARA (gene 5465) (Q07869 whole entry, looked up, the tested form may be a part): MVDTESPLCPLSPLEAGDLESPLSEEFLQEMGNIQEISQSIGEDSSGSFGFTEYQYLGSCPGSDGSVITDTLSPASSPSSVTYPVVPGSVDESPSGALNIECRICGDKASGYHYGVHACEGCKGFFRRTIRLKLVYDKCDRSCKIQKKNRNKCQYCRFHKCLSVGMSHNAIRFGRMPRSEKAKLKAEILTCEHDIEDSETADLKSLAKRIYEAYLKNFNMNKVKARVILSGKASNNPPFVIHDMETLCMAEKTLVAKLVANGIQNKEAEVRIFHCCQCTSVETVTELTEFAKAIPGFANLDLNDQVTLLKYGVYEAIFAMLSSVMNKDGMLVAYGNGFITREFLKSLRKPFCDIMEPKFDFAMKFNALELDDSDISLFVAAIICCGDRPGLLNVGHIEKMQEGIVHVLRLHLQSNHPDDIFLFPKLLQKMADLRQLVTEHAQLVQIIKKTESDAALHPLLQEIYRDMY
Method in brief: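 Read-out is fluorescence of reporter cDNA fragments resolved by capillary electrophoresis after RT-PCR. Human HepG2 liver cells carried transfected PPARa-Gal4 chimera and GAL4-UAS reporter units, treated 24 h; activity scored as increase over DMSO.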

[2] = biological target: human Peroxisome Proliferator-activated Receptor delta (PPARd), PPARD (gene 5467) (UniProt Q03181); experiment: ATG_PPARd_TRANS: Attagene TRANS-FACTORIAL HepG2 Assay for human Peroxisome Proliferator-activated Receptor delta (PPARd) (AID 2283002)
Sequence of human Peroxisome Proliferator-activated Receptor delta (PPARd), PPARD (gene 5467) (Q03181 whole entry, looked up): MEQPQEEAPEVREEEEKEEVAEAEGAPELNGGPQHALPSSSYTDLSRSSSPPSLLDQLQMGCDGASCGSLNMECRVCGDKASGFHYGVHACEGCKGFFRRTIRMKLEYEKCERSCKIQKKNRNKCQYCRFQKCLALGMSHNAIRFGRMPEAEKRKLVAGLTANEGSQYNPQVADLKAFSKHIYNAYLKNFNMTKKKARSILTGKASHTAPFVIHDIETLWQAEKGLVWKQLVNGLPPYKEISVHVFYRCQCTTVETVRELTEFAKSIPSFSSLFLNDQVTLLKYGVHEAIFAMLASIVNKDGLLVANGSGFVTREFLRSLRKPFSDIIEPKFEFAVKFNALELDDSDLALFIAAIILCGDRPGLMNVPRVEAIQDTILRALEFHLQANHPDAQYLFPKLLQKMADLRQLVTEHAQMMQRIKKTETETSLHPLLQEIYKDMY
Method in brief: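 Cell-based TRANS reporter: HepG2, transient MRTU transfection, 24 h exposure. Readout = reporter mRNA (RT-PCR/CE, 6-FAM). Gain-of-signal fit vs DMSO control.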

[3] = biological target: Peroxisome proliferator-activated receptor gamma (Homo sapiens) (UniProt P37231); experiment: ATG_PPARg_TRANS: Attagene TRANS-FACTORIAL HepG2 Assay for human Peroxisome Proliferator-activated Receptor-gamma (PPARg) (AID 2283007)
Sequence of Peroxisome proliferator-activated receptor gamma (Homo sapiens) (P37231 whole entry, looked up, the tested form may be a part): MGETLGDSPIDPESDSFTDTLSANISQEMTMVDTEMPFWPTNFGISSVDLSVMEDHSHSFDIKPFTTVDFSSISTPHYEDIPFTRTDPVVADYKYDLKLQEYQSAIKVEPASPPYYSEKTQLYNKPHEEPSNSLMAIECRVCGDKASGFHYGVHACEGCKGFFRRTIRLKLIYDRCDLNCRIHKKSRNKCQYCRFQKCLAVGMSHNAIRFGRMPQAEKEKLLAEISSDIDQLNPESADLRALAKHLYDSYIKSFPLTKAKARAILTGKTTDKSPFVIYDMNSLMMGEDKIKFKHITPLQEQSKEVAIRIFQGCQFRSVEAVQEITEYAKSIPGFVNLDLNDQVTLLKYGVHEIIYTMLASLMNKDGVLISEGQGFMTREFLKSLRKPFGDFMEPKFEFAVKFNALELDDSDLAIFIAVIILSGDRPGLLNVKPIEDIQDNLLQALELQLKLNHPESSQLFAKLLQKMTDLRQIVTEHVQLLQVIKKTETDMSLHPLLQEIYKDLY
Method in brief: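 Read-out: reporter mRNA induction, detected by fluorescence after RT-PCR and capillary electrophoresis. Transiently transfected human HepG2 liver cells carrying a chimeric NR-Gal4 construct were dosed for 24 h; activity was fitted upward relative to DMSO.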

[4] = biological target: Nuclear receptor subfamily 1 group I member 2 (Homo sapiens) (UniProt O75469); experiment: ATG_PXR_TRANS: Attagene TRANS-FACTORIAL HepG2 Assay for human Pregnane X Receptor (PXR) (AID 2283008)
Sequence of Nuclear receptor subfamily 1 group I member 2 (Homo sapiens) (O75469 whole entry, looked up, the tested form may be a part): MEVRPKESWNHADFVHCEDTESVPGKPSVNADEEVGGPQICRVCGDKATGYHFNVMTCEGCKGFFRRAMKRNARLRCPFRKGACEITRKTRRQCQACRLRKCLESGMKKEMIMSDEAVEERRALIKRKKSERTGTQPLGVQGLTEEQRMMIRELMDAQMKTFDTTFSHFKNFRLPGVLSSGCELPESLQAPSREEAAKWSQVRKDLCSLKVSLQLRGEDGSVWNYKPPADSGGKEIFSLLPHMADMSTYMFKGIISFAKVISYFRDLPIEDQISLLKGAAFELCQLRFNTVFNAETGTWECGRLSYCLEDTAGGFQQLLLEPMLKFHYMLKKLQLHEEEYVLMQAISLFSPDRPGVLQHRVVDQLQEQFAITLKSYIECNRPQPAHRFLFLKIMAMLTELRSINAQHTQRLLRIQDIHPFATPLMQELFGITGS
Method in brief: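 Fluorescence intensity of FAM-labelled, HpaI-digested reporter amplicons, separated by capillary electrophoresis, quantifies induction. HepG2 cells with PXR-Gal4 trans-reporter system were exposed 24 h; DMSO defines baseline.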

[5] = biological target: human RAR-related Orphan Receptor gamma (RORg), RORC (gene 6097) (UniProt P51449); experiment: ATG_RORg_TRANS: Attagene TRANS-FACTORIAL HepG2 Assay for human RAR-related Orphan Receptor gamma (RORg) (AID 2283011)
Sequence of human RAR-related Orphan Receptor gamma (RORg), RORC (gene 6097) (P51449 whole entry, looked up, the tested form may be a part): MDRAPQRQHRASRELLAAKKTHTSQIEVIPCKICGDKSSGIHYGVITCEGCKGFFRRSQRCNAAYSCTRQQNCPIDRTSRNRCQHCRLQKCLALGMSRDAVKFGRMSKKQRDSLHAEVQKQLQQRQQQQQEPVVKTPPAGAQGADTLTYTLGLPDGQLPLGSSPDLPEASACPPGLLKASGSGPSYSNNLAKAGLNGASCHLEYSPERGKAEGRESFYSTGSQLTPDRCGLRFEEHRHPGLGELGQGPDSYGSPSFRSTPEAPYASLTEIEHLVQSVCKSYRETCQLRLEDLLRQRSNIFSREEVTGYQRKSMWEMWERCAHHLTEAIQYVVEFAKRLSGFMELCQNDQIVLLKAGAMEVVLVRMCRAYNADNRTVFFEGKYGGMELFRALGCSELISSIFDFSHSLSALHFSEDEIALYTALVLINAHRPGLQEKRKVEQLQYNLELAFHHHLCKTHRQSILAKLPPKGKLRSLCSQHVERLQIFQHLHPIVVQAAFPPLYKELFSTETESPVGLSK
Method in brief: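 Activity is scored as increase in GAL4-UAS reporter mRNA over DMSO, detected by fluorescent RT-PCR and capillary electrophoresis in HepG2 cells transiently expressing a RORg-Gal4 chimera, 24 h after dosing.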

[6] = biological target: Retinoic acid receptor RXR-alpha (Homo sapiens) (UniProt P19793); experiment: ATG_RXRa_TRANS: Attagene TRANS-FACTORIAL HepG2 Assay for human Retinoid X Receptor alpha (RXRa) (AID 2283012)
Sequence of Retinoic acid receptor RXR-alpha (Homo sapiens) (P19793 whole entry, looked up, the tested form may be a part): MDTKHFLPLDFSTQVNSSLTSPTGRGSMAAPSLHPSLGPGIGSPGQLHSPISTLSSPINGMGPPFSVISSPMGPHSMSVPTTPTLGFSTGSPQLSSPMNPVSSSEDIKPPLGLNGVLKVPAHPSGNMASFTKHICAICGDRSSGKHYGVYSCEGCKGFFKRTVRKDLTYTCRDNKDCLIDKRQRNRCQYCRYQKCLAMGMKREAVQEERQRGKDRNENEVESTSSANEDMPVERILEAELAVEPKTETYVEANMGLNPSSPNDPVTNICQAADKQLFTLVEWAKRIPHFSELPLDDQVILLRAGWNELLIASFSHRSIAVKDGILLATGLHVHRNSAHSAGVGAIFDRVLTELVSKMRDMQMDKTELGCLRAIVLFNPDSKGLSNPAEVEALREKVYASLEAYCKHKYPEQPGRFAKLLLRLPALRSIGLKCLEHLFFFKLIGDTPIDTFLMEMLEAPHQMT
Method in brief: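 HepG2 cells transiently transfected with GAL4-UAS reporter units and chimeric RXRa-Gal4 protein, treated 24 h. Reporter mRNA measured by RT-PCR, fluorescent labelling, HpaI digestion and capillary electrophoresis. Induction fitted against DMSO.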

[7] = biological target: human Thyroid Receptor alpha (THRa1), THRA (gene 7067) (UniProt P10827); experiment: ATG_THRa1_TRANS: Attagene TRANS-FACTORIAL HepG2 Assay for human Thyroid Receptor alpha (THRa1) (AID 2283014)
Sequence of human Thyroid Receptor alpha (THRa1), THRA (gene 7067) (P10827 whole entry, looked up, the tested form may be a part): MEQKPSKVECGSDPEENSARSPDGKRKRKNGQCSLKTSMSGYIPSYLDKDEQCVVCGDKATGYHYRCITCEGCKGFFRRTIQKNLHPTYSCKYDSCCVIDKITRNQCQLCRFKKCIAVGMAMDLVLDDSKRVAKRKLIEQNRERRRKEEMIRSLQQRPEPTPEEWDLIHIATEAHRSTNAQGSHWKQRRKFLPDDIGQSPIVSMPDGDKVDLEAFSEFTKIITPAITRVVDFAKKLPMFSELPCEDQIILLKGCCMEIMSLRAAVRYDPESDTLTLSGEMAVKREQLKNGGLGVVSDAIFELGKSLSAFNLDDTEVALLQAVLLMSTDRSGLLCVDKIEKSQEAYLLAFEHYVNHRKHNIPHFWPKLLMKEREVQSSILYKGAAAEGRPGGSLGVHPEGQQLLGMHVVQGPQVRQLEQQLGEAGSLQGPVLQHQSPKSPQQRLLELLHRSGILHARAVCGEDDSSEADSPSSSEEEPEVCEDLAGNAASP
Method in brief: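 First, HepG2 cells receive multiple GAL4-UAS reporter units and the chimeric receptor. They are then dosed for 24 h, after which RNA is reverse-transcribed, amplified, labelled, HpaI-cut and sized by capillary electrophoresis; gain relative to DMSO is scored.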

[8] = biological target: human Retinoid X Receptor beta (RXRb), RXRB (gene 6257) (UniProt P28702); experiment: ATG_RXRb_TRANS: Attagene TRANS-FACTORIAL HepG2 Assay for human Retinoid X Receptor beta (RXRb) (AID 2283013)
Sequence of human Retinoid X Receptor beta (RXRb), RXRB (gene 6257) (P28702 whole entry, looked up, the tested form may be a part): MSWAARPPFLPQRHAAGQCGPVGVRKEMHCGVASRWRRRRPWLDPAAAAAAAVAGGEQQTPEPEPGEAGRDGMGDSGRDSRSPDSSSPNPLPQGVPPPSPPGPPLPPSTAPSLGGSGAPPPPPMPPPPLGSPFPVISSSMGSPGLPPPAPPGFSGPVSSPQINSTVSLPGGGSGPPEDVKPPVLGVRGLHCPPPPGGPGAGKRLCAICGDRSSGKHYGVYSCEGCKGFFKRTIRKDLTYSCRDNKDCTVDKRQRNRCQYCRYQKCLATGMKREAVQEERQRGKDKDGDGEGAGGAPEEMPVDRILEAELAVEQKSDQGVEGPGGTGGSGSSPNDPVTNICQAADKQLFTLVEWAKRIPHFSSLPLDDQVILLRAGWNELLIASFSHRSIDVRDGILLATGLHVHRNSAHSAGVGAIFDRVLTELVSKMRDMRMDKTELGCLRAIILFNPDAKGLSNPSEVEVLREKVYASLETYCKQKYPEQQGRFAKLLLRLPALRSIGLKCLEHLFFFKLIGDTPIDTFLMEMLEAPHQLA
Method in brief: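 HepG2 cells were transiently transfected with multiplexed GAL4-UAS reporters and a chimeric RXRb-Gal4 construct, then exposed for 24 h. Reporter mRNA was quantified by RT-PCR, FAM labeling, HpaI digestion and capillary electrophoresis; gain of signal was scored against DMSO.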

[9] = biological target: human RAR-related Orphan Receptor beta (RORb), RORB (gene 6096) (UniProt Q92753); experiment: ATG_RORb_TRANS: Attagene TRANS-FACTORIAL HepG2 Assay for human RAR-related Orphan Receptor beta (RORb) (AID 2283010)
Sequence of human RAR-related Orphan Receptor beta (RORb), RORB (gene 6096) (Q92753 whole entry, looked up, the tested form may be a part): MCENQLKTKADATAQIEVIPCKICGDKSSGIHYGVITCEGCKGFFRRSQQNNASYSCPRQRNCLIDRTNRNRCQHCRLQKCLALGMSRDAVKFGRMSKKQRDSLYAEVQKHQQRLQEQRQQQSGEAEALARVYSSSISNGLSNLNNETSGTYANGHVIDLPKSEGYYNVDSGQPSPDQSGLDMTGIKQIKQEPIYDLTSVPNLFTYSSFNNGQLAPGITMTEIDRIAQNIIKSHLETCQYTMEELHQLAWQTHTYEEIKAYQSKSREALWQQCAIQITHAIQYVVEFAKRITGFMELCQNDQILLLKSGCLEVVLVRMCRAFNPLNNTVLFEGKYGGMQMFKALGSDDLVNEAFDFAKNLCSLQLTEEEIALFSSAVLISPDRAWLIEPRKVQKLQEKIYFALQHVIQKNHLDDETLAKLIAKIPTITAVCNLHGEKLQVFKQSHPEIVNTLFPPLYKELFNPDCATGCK
Method in brief: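 HepG2 cells transiently transfected with GAL4-UAS reporter units expressing chimeric NR-Gal4 protein; reporter mRNA measured 24 h after dosing by RT-PCR, 6-FAM labelling and capillary electrophoresis. Gain-of-signal fitted relative to DMSO baseline.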

[10] = biological target: human Retinoic Acid Receptor gamma (RARg), RARG (gene 5916) (UniProt P13631); experiment: ATG_RARg_TRANS: Attagene TRANS-FACTORIAL HepG2 Assay for human Retinoic Acid Receptor gamma (RARg) (AID 2283009)
Sequence of human Retinoic Acid Receptor gamma (RARg), RARG (gene 5916) (P13631 whole entry, looked up, the tested form may be a part): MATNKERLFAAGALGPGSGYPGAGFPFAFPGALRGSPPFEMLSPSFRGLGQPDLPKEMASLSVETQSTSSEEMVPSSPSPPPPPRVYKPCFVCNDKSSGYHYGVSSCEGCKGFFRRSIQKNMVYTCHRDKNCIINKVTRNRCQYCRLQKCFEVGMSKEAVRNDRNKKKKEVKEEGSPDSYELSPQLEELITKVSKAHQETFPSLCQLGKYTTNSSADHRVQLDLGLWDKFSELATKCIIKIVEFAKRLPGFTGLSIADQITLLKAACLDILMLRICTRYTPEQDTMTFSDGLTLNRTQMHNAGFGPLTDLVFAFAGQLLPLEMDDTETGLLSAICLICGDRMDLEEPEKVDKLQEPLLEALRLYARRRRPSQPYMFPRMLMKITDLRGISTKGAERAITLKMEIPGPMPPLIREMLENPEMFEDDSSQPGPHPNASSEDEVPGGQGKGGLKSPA
Method in brief: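 HepG2 transiently transfected with GAL4-UAS reporter units and chimeric NR-Gal4 constructs; 24 h compound exposure. Reporter mRNA quantified by RT-PCR, FAM labeling, HpaI digestion and capillary electrophoresis; gain-of-signal versus DMSO.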

[11] = biological target: human Retinoic Acid Receptor beta (RARb), RARB (gene 5915) (UniProt P10826); experiment: ATG_RARb_TRANS: Attagene TRANS-FACTORIAL HepG2 Assay for human Retinoic Acid Receptor beta (AID 2283004)
Method in brief: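 HepG2, transient MRTU transfection, NR–Gal4 chimera, 24 h treatment; RT-PCR plus CE fluorescence detection of reporter mRNA; gain of signal vs DMSO.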

Measured: AC50

CN(C)c1ccc(C=O)cc1
inactive: [1] | [2] | [3] | [4] | [5] | [6] | [7]

NS(=O)(=O)c1cc(C(=O)O)c(NCc2ccco2)cc1Cl
inactive: [1] | [2] | [4] | [5] | [7]
active: [3] 42.7 µM

NNC(=O)OCc1ccccc1
inactive: [1] | [2] | [3] | [4] | [5] | [6] | [8] | [7]

CCCCCc1cccc(=O)o1
inactive: [1] | [2] | [4] | [8] | [7]

O=S(=O)(O)CCCN1CCOCC1
inactive: [1] | [2] | [3] | [4] | [8]

CCOCC(C)O (configuration not stated)
inactive: [1] | [2] | [9] | [5]

O=S1(=O)CC=CC1
inactive: [1] | [2] | [5] | [6]

CCC(=O)OC/C=C(\C)CCC=C(C)C
inactive: [1] | [2] | [3] | [4] | [5] | [7]

S=c1[nH][nH]c(=S)s1
inactive: [1] | [2] | [4] | [5] | [6] | [7]

CC(C)N1C(=O)c2ccccc2C1=O
inactive: [1] | [2] | [4] | [9] | [7]

CC(=O)Nc1cc(S(=O)(=O)O)cc2cc(S(=O)(=O)O)c(N=Nc3ccccc3)c(O)c12
inactive: [1] | [2] | [4] | [10] | [9] | [5] | [6]

N#CCCNCCC#N
inactive: [1] | [3] | [4] | [5] | [6] | [8]

CC1=C(C=O)C(C)(C)CCC1
active: [4] 2.61 µM
inactive: [1] | [3] | [9] | [5] | [7]

N=C1N=C(N)c2ccccc21
inactive: [3] | [5] | [6] | [8] | [7]
active: [1] 173 µM | [4] 47.5 µM

COc1cc(OC)c2ccc(=O)oc2c1
inactive: [1] | [3] | [4] | [6] | [8] | [7]

CCO[Si](CCC#N)(OCC)OCC
inactive: [1] | [3] | [4] | [5] | [7]

CCCCCCCCCO
inactive: [1] | [3] | [4] | [6] | [8]

C=CCCCCCCCCC(=O)OCC
active: [3] 55.9 µM | [8] 100 µM
inactive: [1] | [4] | [6] | [7]

C=C(C)CCCC(C)CCO (configuration not stated)
inactive: [1] | [7]
active: [3] 41.9 µM | [4] 9.99 µM

O=C(O)c1cc2ccccc2cc1O
active: [3] 36.1 µM
inactive: [1] | [4] | [9] | [5] | [6]

Cc1ccccc1S
inactive: [1] | [4] | [5] | [7]
active: [3] 41.6 µM

O=C1CCCCCCCCCCCC(=O)OCCO1
active: [1] 54.3 µM
inactive: [3] | [4] | [9] | [5]

C=CC(O)CCCCC (configuration not stated)
inactive: [1] | [3] | [4] | [7]

O=C(O)CS
inactive: [1] | [4] | [10]

C1=COCCC1
inactive: [1] | [11] | [4] | [9] | [5] | [8]

CCCCOC(=O)C(C)OC(=O)CCC (configuration not stated)
inactive: [1] | [3] | [4] | [5] | [7]
